An excerpt weighted towards active compounds, which were near 2.8% of everything screened.
SNCA expr inhib = SNCA gene expression inhibition; HEK-293 SNCA-luciferase knock-in, luminescence, 24 h; AID 1671194; 0.17% of 140,000 active; Potency, µM (series often up to 57.2 µM), hits mostly inhibitors; note: nearly all actives have a fitted effect of over 45% in size
KDM5B inhibitor = blocks human KDM5B histone demethylase activity; AID 1347165; 2.6% of 220,000 active; KDM5B demethylase, FDH-coupled NADH fluorescence (FDH is formaldehyde dehydrogenase); Potency, µM (top dose mostly 57.7 µM), most hits filed as inhibitors; note: nearly all actives have a fitted effect of over 70% in size
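Measured: NADH fluorescence change, 30 min, RT. System: KDM5BΔAP 200 nM final, H3K4me3 peptide, α-KG, Fe(II), ascorbate, NAD⁺ plus FDH, pH 7.5 HEPES. Compounds: titrated, 10 min pre-incubation with enzyme.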
HEK293 viab = cell viability loss counter-screen; HEK-293-SNCA-luc viability, GF-AFC fluorescence, 24 h; Potency, µM (doses to about 57.1 µM), actives largely listed as cytotoxic; 0.12% of 150,000 active; AID 1671193; note: nearly all actives have a fitted effect of over 30% in size
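HEK-293-SNCA-luc cells (1500/well) plated 24 h, then exposed 24 h to a dilution series; GF-AFC added 30 min at 37C, fluorescence 405/540 nm; normalised to medium-only and DMSO wells, Hill fit.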
IP6K1 inhibitor = blocks human inositol hexakisphosphate kinase 1 | Q92551 | IP6K1 kinase, ADP-Glo luminescence, 2 h; hits give low values | activity change, % (series mostly up to about 58 µM) | 0.81% of 140,000 active | AID 1645851; in the data active = activity change below about -25%
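ADP-Glo luminescence measures ADP made by human IP6K1 during a 2 h RT reaction with ATP/IP6 (mix at 1.3 mM/130 uM); top library doses 57.5 and 19.1 uM final.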
IP6K1 conf = confirmation of human IP6K1 inhibitors; shares compounds with IP6K1 inhibitor; recombinant IP6K1 kinase, ADP-Glo luminescence, 2 h; 13% of 1,200 active; Potency, µM (series often up to 49 µM), most hits filed as inhibitors; note: nearly all actives have a fitted effect of over 65% in size
Hits are given with their value; 0 = inactive; ? = inconclusive; - = no result shown; ! = not confirmed by another sample. Unless noted, calls come from the whole dose curve; as a rule, active = well fitted curve in the direction sought with a large enough effect; inconclusive = small, poorly fitted or top-dose-only effect, or another doubt; inactive = no such curve, though single readings can be large; an effect the other way counts as inactive or inconclusive.

SMILES | SNCA expr inhib | KDM5B inhibitor | HEK293 viab | IP6K1 inhibitor | IP6K1 conf
CCCC1CN(Cc2cccc(F)c2)C(=O)c2ccc(C)nc2O1 (centres undefined) | - | - | - | 0 | -
Cc1ccc(-c2cn3c(n2)sc2cc(C(=O)NCCCN4CCCCCC4)ccc23)cc1 | ? | ? | ? | 0 | -
CCn1c(CO)nnc1C1CC(NC(=O)NCCc2ccccc2F)C1 (centres undefined) | 0 | 0 | 0 | 0 | -
Cc1ccc([S+](=O)([O-])N2CCc3nc(C(C)C)nc(-c4ccc(O)cc4)c3C2)cc1 | 0 | - | ? | 0 | -
C/C=C/C=C/C=C/C(=O)O[C@@H]1[C@@H](OC)C2=C(C(=O)N(C(C)C(=O)O)C2)[C@@]2(C)CCCC(C)(C)[C@H]12 (some centres undefined) | - | - | 0 | 0 | 0
CSc1ccc(/C=C/c2nc3ccccc3n2S(=O)(=O)c2ccc(F)c(C)c2)cc1 | 0 | ? | 0 | -39 | ?
O=S(=O)(NC1CCN(c2ccc3nnc(-c4ccccc4)n3n2)CC1)c1cccs1 | - | - | - | -27 | ?
Cc1ccc(-c2cn3cc(C(=O)NCc4ccccn4)nc3s2)cc1 | 0 | - | 0 | 0 | -
O=C(NCc1ccccn1)C1CCN(Cc2cc3n(n2)CCCNC3)CC1 | 0 | 0 | 0 | 0 | -
COc1ccc(CN2CCN(c3cc(N(C)C)ncn3)CC2CCO)c(C)c1C (centres undefined) | 0 | ? | 0 | -35 | 0
COCCCNC(=O)C1(CCO)CCN(c2ncccn2)C1 (centres undefined) | 0 | ? | 0 | 0 | -
COc1cc(Nc2ncc3c(n2)-c2ccc(Cl)cc2C(c2c(F)cccc2OC)=NC3)ccc1C(=O)O | 0 | - | 0 | -37! | ?
COc1ccc(C2Cn3nnc(C(=O)N4CCN(C(=O)CCc5ccccc5)CC4)c3CO2)cc1 (centres undefined) | ? | ? | 0 | -25 | 0
Cc1cc(SCc2ccc(Cl)cc2)nc2ccccc12 | - | 0 | - | - | -
CC(=O)Nc1cccc(-c2nc(-c3c(C)noc3C)cc3cc(C)oc23)c1 | 0 | 35µM | 0 | -28 | 0
O=C(NCC1CC1)c1nc2c(o1)CCN(Cc1ccc(F)cc1F)CC2 | 0 | 0 | 0 | 0 | -
CCc1ccc(CNC(=O)C2CCN(C(=O)N3CC(CC)Oc4ccc(C)cc43)CC2)cc1 (centres undefined) | ? | 0 | ? | 0 | -
CC(=O)N1CCC[C@@]2(CCN(c3ncccn3)C2)C1 | 0 | - | 0 | - | -
CCCCCCCCCCCCCCCCC(C(=O)O)C(O)(CC(=O)O)C(=O)O (centres undefined) | 0 | - | 0 | -78 | 23µM
Cc1cc(O)c2ccccc2c1O | 0 | - | 0 | -28 | ?
c1ccc(Nc2cc3c(cn2)CN(Cc2ccc4[nH]ccc4c2)CCN3)cc1 | 0 | ? | ? | 0 | -
Cc1ccc2c(c1)cc1c(=O)n(CC(=O)N3CCCCC3)nc(C)n12 | 0 | ? | 0 | -27 | 0
CCOC(=O)C1CCN(C(=O)Cn2nc(C)n3c(cc4cc(C)ccc43)c2=O)CC1 | 0 | ? | 0 | -35 | 0
O=C1CC(c2ccc(F)cc2)c2c(c3ccccc3[nH]c2=O)O1 (centres undefined) | 0 | ? | 0 | -28 | 0
CCn1cc(-c2ccc(C)cc2)cc1C(=O)N1CCC(C)CC1 | 0 | 0 | 0 | -29.9 | ?
SMILES | SNCA expr inhib | KDM5B inhibitor | HEK293 viab | IP6K1 inhibitor | IP6K1 conf
CCc1nnc(NC(=O)c2nc(S(C)(=O)=O)ncc2Cl)s1 | ? | ? | ? | -34.8 | 0
Cc1oncc1C(=O)Nc1ccc(C(F)(F)F)cc1 | 0 | - | 0 | 0 | 0
O=C(O)C1=CC(=C(c2ccc(O)c(C(=O)O)c2)c2ccc(O)c(C(=O)O)c2)C=CC1=O | 0 | - | 0 | - | 1.5µM
CN(C)c1cccc(C(=O)Oc2ccc(C#N)cc2)c1 | - | 0 | - | - | -
CCc1ccc(C(=O)C(C#N)C(=O)NCc2ccccc2)cc1 (centres undefined) | - | 0 | - | - | -
c1ccc(-c2noc(-c3cncnc3NCc3cccs3)n2)cc1 | 0 | ? | 0 | 0 | -
COc1cc(C(=O)NCC2CCCO2)cc(Cl)c1OCC(C)C (centres undefined) | - | 0 | - | - | -
O=C(c1ccc(F)cc1)N1Cc2[nH]cnc2C[C@H]1c1nc(-c2ccc(Cl)cc2)no1 | 0 | 0 | 0 | -39 | ?
CC(c1ccc(-c2cc(N)ncn2)cc1)N1CCCCC1 (centres undefined) | 0 | ? | 0 | 0 | 0
COc1cc2ncnc(Nc3cccc(Br)c3)c2cc1OC | 0 | - | 0 | - | ?
O=C(Nc1ccccc1-c1cn2c(CN3CCNCC3)csc2n1)c1cnc2ccccc2n1 | 0 | - | ? | -29 | ?
O=C(c1ccccn1)N1CCc2nc(C3CC3)nc(-c3ccc(Cl)cc3)c2C1 | 0 | ? | 0 | 0 | -
CN(c1cc(=O)c2ccnc(Nc3ccc(F)c(Cl)c3)c2o1)C1CCOCC1 | 0 | 28µM | 0 | -25 | 0
Cn1ncc2c(Nc3cccc(F)c3)ncnc21 | 0 | ? | 0 | -28 | ?
COCC(=O)Nc1cccc(-c2nc3cccnc3s2)c1 | 0 | ? | 0 | -27 | ?
COc1cncc(Nc2cnc3ccc(-c4ccccc4)nn23)c1 | 0 | ? | 0 | -36 | ?
COc1ccccc1-c1ccc2ncnc(NC3CCNCC3)c2c1 | 0 | - | 0 | - | -
Oc1ccc(/C=C/c2cc(O)cc(O)c2)cc1 | ? | - | 0 | -60 | 9.2µM
Cc1ccccc1NC(=O)c1c(C)oc2ccc(O)c(CN3CCCCCC3)c12 | 0 | ? | 0 | -26 | 0
O=C(COc1ccccc1)NCc1nnc2ccc(-c3ccc(Cl)cc3)nn12 | 0 | ? | 0 | 0 | -
COc1ccc(OCC2CN(Cc3cccc(F)c3)C(=O)c3ccc(C)nc3O2)cc1 (centres undefined) | - | - | - | 0 | -
OC1(CN2CCCCC2)CCN(Cc2cnn(-c3ccccc3Cl)c2)C1 (centres undefined) | 0 | ? | 0 | -36 | 0
Cc1ccc(-n2ncc(C(=O)Nc3ccc4c(c3)OCCO4)c2C2CCN(C(=O)OC(C)(C)C)CC2)cc1 | 0 | 0 | ? | -26 | 0
COc1ccc(NC(=O)c2ccc(NC(=O)c3ccc4ccccc4n3)cc2)cc1 | - | 0 | - | - | -

Screening data: PubChem BioAssay, National Center for Advancing Translational Sciences (NCATS)
